# Results as given in the supplement of paper PMC6555819.
# How the values were obtained:
# Assay in all cases: PBM binding z-score (relative to random genomic background probes); higher = stronger binding; sequences stand for … in GC…GCGATTGACAGCGTAGAATGAAGG
# [1] = system: FXR:RXRa (NR concentration 270 nM, RXRa partner concentration 90 nM)
# In short: (§1)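 Probes were double-stranded and carried 34-nt variable regions with direct-repeat seeds, single-nucleotide variants, half-site ablations and random human genomic background sequences, printed on custom Agilent 4×180K protein-binding microarrays. Arrays were incubated 1 h with ligand-free nuclear receptor dimers in PBS pH 7.4, 2% milk, 0.02% Triton X-100, 1 mM DTT, 0.2 mg/mL BSA and 0.4 mg/ml salmon testes DNA. Antibodies against each partner (one per run) detected binding, and scanned fluorescence was regression-normalized. Binding z-scores use the random background probes as reference.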
# [2] = system: LXRa:RXRa (NR concentration 270 nM, RXRa partner concentration 90 nM)
# In short: as §1
# [3] = system: LXRa homodimer (NR concentration 270 nM)
# In short: as §1
# [4] = system: LXRb:RXRa (NR concentration 270 nM, RXRa partner concentration 90 nM)
# In short: as §1
# [5] = system: LXRb homodimer (NR concentration 270 nM)
# In short: as §1
# [6] = system: PPARa:RXRa (NR concentration 270 nM, RXRa partner concentration 90 nM)
# In short: as §1
# [7] = system: PPARg:RXRa (NR concentration 180 nM, RXRa partner concentration 90 nM)
# In short: as §1
# [8] = system: PPARg:RXRa 270nM:90nM, anti-RXR (NR concentration 270 nM, RXRa partner concentration 90 nM)
# In short: as §1
# [9] = system: PPARg:RXRa 30nM:10nM, anti-RXR (NR concentration 30 nM, RXRa partner concentration 10 nM)
# In short: as §1
# [10] = system: PPARg:RXRa 90nM:30nM, anti-RXR (NR concentration 90 nM, RXRa partner concentration 30 nM)
# In short: as §1
Sequence,PBM binding z-score [1],PBM binding z-score [2],PBM binding z-score [3],PBM binding z-score [4],PBM binding z-score [5],PBM binding z-score [6],PBM binding z-score [7],PBM binding z-score [8],PBM binding z-score [9],PBM binding z-score [10]
CCTTACGGGCCACGAGGTTATAGCACGACGAGCG,0.333,0.406,-0.158,0.202,-0.806,1.44,1.29,0.67,-0.315,0.471
CCTCGGAGGACAACAGGATGTCAGAGCTGCCAGA,-0.208,-0.272,-0.316,-0.845,-1.16,-0.631,0.183,-1.12,-0.754,-1.23
ATATGTAGGTTAGCGTCATTCAGAAAGTAGGGAA,0.121,0.529,-0.273,0.174,0.215,2.81,4.14,3.23,1.36,2.32
CGAACTAGGTCAGAACAGGACAGTTAAGGATGAT,1.32,0.929,-0.00999,0.73,-0.36,3.07,5.13,4.49,2.04,3.46
CGTCAAAGCTCAACTAAGGTAACGTAAAGCACGC,0.16,-0.241,-0.0906,-0.093,-0.32,-0.0617,0.335,-0.241,-0.2,-0.494
CAGACTAGGTCAAAGGTCAAAGTCGAGCCAACCA,8.06,6.96,4.82,7.09,2.54,7.49,13.9,10.9,13.4,13.3
ATATGAAGGTTAGGGTCATTCAGAAAGTAGGGAA,5.27,4.18,1.26,4.52,1.7,5.23,4,4.02,1.82,2.87
GCTGCTAGGTCAACTGATGGTCAGCTAAAGCTCG,4.31,3.05,0.34,2.04,-0.115,3.63,2.88,3.35,0.939,2.08
CCTAGCAGGCCAATCGGGGTCACTCAAGGCTTGA,4.42,4.3,0.394,3.97,-0.646,4.79,2.8,3.72,0.796,2.75
TAGCCAAGGTCAGATCGGGCCAGTATACGCTATA,5.26,3.12,-0.0844,2.55,0.145,3.85,1.88,2.35,0.514,1.53
ATCGAAAGGTCGCAGGTGAGTATACCCACCCGAA,4.98,3.65,0.17,2.74,0.436,5.01,4.34,4.73,1.5,3.31
CCTTACGGGTAACTCCAGGTTATAGCATCGGAGT,0.565,7.03,3.25,4.13,0.0113,0.572,0.317,0.049,-0.487,-0.0126
CGAACTAGGTCACCAGGAAAGTGAAGAGGTTGGA,3.52,2.48,-0.13,1.69,-0.3,5.05,8.48,7.2,5.35,6.86
GCTTACGGGTCAAAGGTTACAGCATGAATAGAAT,8.04,5.9,0.488,6.05,0.89,7.24,12,9.99,10,11.5
CTAACTAGGTCAAAGGACAGTGAAAGGCGACGTA,3.68,2.75,0.132,1.85,-0.0221,5.86,10.8,9.18,9.63,10.2
CAACCTAGGTCACCGGAAGGTCAAAGTCCGCATG,7.05,6.32,5.53,5.93,1.49,5.6,6.23,6.31,3.11,5.38
CGAACTACGTCAAAGGACAGTGAAAGGCGACGTA,-0.5,-0.431,-0.3,-0.675,-0.597,0.0872,1.15,1.53,0.179,1.25
CAAACTAGGTCACAGAGGTCGAAGTCCGTGCGTA,4.92,4.23,1.74,3.62,0.575,5.48,9,6.93,5.15,7.32
GCTGCTAGGTCATGTTGGTCAGCTAACGGGTACG,3.46,2.59,0.616,1.75,0.329,3.03,1.62,2.3,0.174,1.38
ATATGTAGGCTAGGGTCATTCAGAAAGTAGGGAA,3.72,3.09,0.43,3.94,0.611,5.08,5.38,4.76,3.09,4.24
TTACCAAGGTGAAAGGTCGGTGATGCACGCCTTG,2.27,1.8,-0.377,1.34,-0.609,4.27,7.36,6.88,6.6,7.95
CCTTACGGGTCAAGGTTGTAGCACGGGTGGTACG,4.89,3.37,-0.181,2.48,-0.0387,4.68,4.01,4.21,1.2,3
AACGAAAGGTCGACGAGGTGAGTATACACCGTTT,4.99,3.68,0.231,2.9,0.0317,4.82,3.19,3.42,1.02,2.48
TTACAAAGGTGAAAGGTCGTTGATGCACGCCTTG,5.91,4.66,0.507,4.08,-0.0513,6.21,9.23,8.27,8.34,8.62
CCGACTGGGCCATTCAGAGGTCATTGATCATATG,2.92,4.38,6.59,3.54,-0.323,3.44,1.4,2.29,0.268,1.42
